Test results: PubChem BioAssay AID686971 (National Center for Advancing Translational Sciences (NCATS), 2013)
In all, about 360,000 compounds went through this assay and about 7,500 (2.1%) were called active. About 8% were inconclusive and are not listed. The full list was thinned out, with actives kept by preference. Unmarked numbers belong to inactive results. Calls follow the shape of the dose curve; as a rule, active = well fitted cell-killing curve with a large enough effect; inconclusive = small, poorly fitted or top-dose-only effect, or effect the other way, or another doubt; inactive = no such curve, though single readings can be large or run the other way.

Assay: qHTS for induction of synthetic lethality in tumor cells producing 2HG: qHTS for the HT-1080-IDH1KD cell line
Conditions: HT-1080 IDH1 knockdown viability, ATP luminescence, 48 h; series mostly up to 46.1 µM; activity, negative = toxicity: at the top concentration
Text: Unbiased genomic sequencing for 22 glioma genomes found recurrent mutation of IDH1 on chromosome 2q33, a gene encoding the cytosolic isoform of IIDH1 associated with the tri-carboxylic acid cycle (TCA) that catalyzes the oxidative decarboxylation of isocitrate, yielding alpha-ketoglutarate and CO2 via NADP+ to NADPH conversion. Subsequent studies confirmed the recurrent IDH mutations in up to 70% of secondary gliomas and in 10% of AML cases. In addition, the somatic mutation of cancer-associated IDH1 is a point mutation resulting in various amino-acid substituents at Arginine132 (IDH1 R132), a key residue found in the enzyme's active site that when mutated, results in the loss-of-function in metabolizing isocitrate but confers a gain-of-function to produce the oncometabolite 2-hydroxyglutarate (2HG). This in effect defines IDH1 as an oncogene and provides an extraordinary opportunity to discover chemical probes against mutant IDH1 that may translate into much needed new therapies for glioma and AML patients.
This assay aims to perform a synthetic-lethal screen for chemical probes specific for 2HG-producing tumor cells using matched paired cell lines (1) HT-1080-NT fibrosarcoma cell line that overproduces 2HG and (2) HT-1080-IDH1KD cell line which has IDH1 expression knocked-down. Desirable compounds are toxic to the NT fibrosarcoma cell line but not to the IDH1KD cell line. The data in this AID corresponds to the results of the qHTS against the HT-1080 IDH1KD cell line.
[1] Dang L, Jin S, Su SM. IDH mutations in glioma and acute myeloid leukemia. Trends of Mol Med. 2010; 16(9): 387-97.
[2] Dang L et al. Cancer-associated IDH1 mutations produce 2-hydroxyglutarate. Nature. 2010; 465(7300):966.
Molecular Libraries Probe Production Centers Network [MLPCN]
NIH Chemical Genomics Center [NCGC]
Assay Submitter (PI): Lenny Dang Ph.D., Agios Pharmaceuticals
Suspensions of trypsinized HT-1080-IDH1KD cells were dispensed into white, tissue culture-treated, solid 1536-well plates at 5uL/well (750 cells/well final concentration) in RPMI medium supplemented with 5% FBS. Plates were incubated at 37 degrees C for 2 hours, after which 23 nL of compounds or DMSO were delivered to each well using a pin tool. Plates were then incubated at 37 degrees C for an additional 48 hours. CellTiter-Glo viability reagent (Promega) was dispensed into wells (2.5uL/well) and incubated at room temperature for 10 minutes. The plates were measured on a PerkinElmer ViewLux plate reader for luminescent signal (clear filter, 1 sec exp.). DMSO-treated control wells and media-only (no cells) control wells were used to normalize %Activity of identified toxic compounds; DMSO-treated wells corresponded to 0%Activity (100% viability), while media-only controls were used to normalize 100%Activity (0% viability). To minimize variability between cell lines, both HT-1080-NT and HT-1080-IDH1KD lines were dispensed and treated with identical compound series in single batches.
Concentration-response curves were fitted to the signals arising from the resulting luminescence. The concentration-effect curves were then classified based on curve quality (r2), response magnitude and degree of measured activity, and compounds were subsequently categorized based on their curve class.
Potency is read from the fitted curve at half-maximal effect.

Structure (SMILES)	Potency	activity, negative = toxicity
COc1ccc(/C=C2\SC(=S)N(CCC(=O)N3CCOCC3)C2=O)cc1OC		11.1%
CC1(C(=O)NCc2ccccc2)CSCC(=O)N1CCCN1CCOCC1 (configuration not stated)		-9.76%
CCCS(=O)(=O)NC(=O)C1(C)CCCN(C(=O)c2ccnc(Cl)c2)C1 (configuration not stated)		0.0267%
COc1ccc(C(=O)N/N=C2\CCS(=O)(=O)c3ccc(F)cc32)cc1OC	20.6 µM (active)	
CCOC(=O)[C@]12CCCC=C1N(CCC1=CCCCC1)C(=O)[C@H](CC(=O)N1CCOCC1)C2		-6.31%
COc1cc(NC(=O)C2=C(C)OCCS2)c(Cl)cc1C(=O)NCCCN1CCCC(C)C1 (configuration not stated)		1.32%
Brc1ccc(-c2noc(-c3ccccc3)n2)o1		-0.934%
O=C(NN=Cc1ccccc1)c1ccccc1		12.9%
CC1(C(=O)NCc2ccc3c(c2)OCO3)CCN1C(=O)Cc1cccc2ccccc12 (configuration not stated)		2.6%
COc1cccc(C(=O)Nc2ccc(N3CCN(C(=O)c4ccco4)CC3)cc2)c1	11.6 µM (active)	
Cc1ccc(Cl)cc1NC(=S)N(CCN(C)C)Cc1cccs1		-9.19%
Cc1ccc2nc(Nc3ccccc3O)nc(-c3ccccc3)c2c1		-0.715% [at 9.24 µM]
O=C(CCC(=O)OCc1ccc(Cl)cc1)Nc1ccccc1		0.564%
CC1=C(C(=O)N2CCOCC2)CC(CC(=O)NCCN2CCOCC2)C(=O)N1CCC1=CCCCC1 (configuration not stated)		7.72%
O=C(CCCN1CCc2[nH]c3ccc(F)cc3c2C1)c1ccc(F)cc1	20.6 µM (active)	
CC(C)Nc1ncnc2c1ncn2[C@H]1CN(Cc2ccncc2)C[C@@H](CO)O1		8.01%
Fc1cccc(Cc2c(-c3cccc(Cl)c3)nc3ccc(Br)cn23)c1		-22.4%
CC1(C)CCc2cc(S(=O)(=O)N3CCN(c4nc(-c5cccs5)nc5ccccc45)CC3)ccc2O1		5.15%
COc1cccc(CNc2nc(NCc3ccccc3OC)nc3ccsc23)c1	23.1 µM (active)	
O=C1NC[C@H](CCCCN2C[C@H](Cc3ccccc3)N(Cc3ccccc3)C(=O)C2=O)N(CCc2ccc(O)cc2)C1=O		5.18%
O=C(c1ccccc1)N1CCN(c2cc(-c3ccccc3)nc3cc(-c4cccc(Cl)c4)nn23)CC1		8.08%
Cc1cccc2cc3c(N)c(C(=O)N4CCCc5ccccc54)sc3nc12	2.31 µM (active)	
COc1ccc([C@H]2N[C@]3(CCCN(Cc4ccco4)C3=O)[C@H]3C(=O)N(C)C(=O)[C@@H]23)cc1		-1.26%

Structure (SMILES)	Potency	activity, negative = toxicity
CCCNC(=O)c1cc(C2CCCCN2S(=O)(=O)c2cn(C)cn2)on1 (configuration not stated)		0%
COC(=O)[C@]12CCCCC=C1N(Cc1cccc3ccccc13)C(=O)[C@H](CC(=O)N1CCOCC1)C2		-1.79%
CC(=O)NN=C(C)c1ccc(NC(=O)C2CC2)cc1		-0.362%
COc1cccc(/C=N/NC(=O)c2[nH]nc3c2CCc2ccccc2-3)c1O	3.66 µM (active)	
COc1ccc(C(=O)OCC(=O)Nc2cc(C)on2)cc1F		15.1%
O=[N+]([O-])c1ccc(N2CCOCC2)cc1		-1%
CC(=O)c1ccc(Oc2cc(C)nc(-n3nc(C)cc3C)n2)cc1	4.61 µM (active)	
CN(C)CCOc1ccc(Cl)cc1C(C)(C)C		-2.96%
CCOC(=O)c1c(NC(=S)SC)sc(C(=O)N2CCc3ccccc3C2)c1C		-7.65%
Cc1c(/C=N\NC(=O)c2cc3ccccc3o2)c2ccccc2n1C	18.4 µM (active)	
CCCCCCCCN1C(=O)[C@H](CC(=O)NCC23CC4CC(CC(C4)C2)C3)C[C@@]2(C(=O)OC)CCCCC=C12		4.09%
CCc1nc2c(OCc3ccc(C(=O)OC)cc3)cccn2c1N(C)C(=O)C(C)C		-1.16%
COc1ccc(/C=N/Nc2ncnc3sc4c(c23)CCCC4)cc1O	20.6 µM (active)	
Cc1cc(-c2ccc(C)c(S(=O)(=O)NCCCN(Cc3ccccc3)C(C)C)c2)on1		-2.16%
CCC(C)C(=O)Nc1ccccc1N1CCN(c2ccc(F)cc2)CC1 (configuration not stated)		-20.9%
O=C(C(=O)N1CCN(c2ccccc2)CC1)c1ccc2c(c1)OCO2		11%
CCN1C(=O)[C@@H]2[C@@H]3CN(S(=O)(=O)c4ccccc4C)[C@@H](c4ccc(Cl)cc4)[C@@H]3C(=O)C[C@@H]2C1=O		4.33%
CCN1CCC2(CC1)N=C(c1ccc(F)cc1)C(=S)N2C(=O)c1ccc(C)cc1	23.1 µM (active)	
O=C(Nc1ccc(Cl)cc1)c1csc([C@@H]2O[C@H](CO)[C@H](O)[C@H](O)[C@H]2O)n1		8.12%
O=c1[nH]c2ccccc2n1C1CCN(CCOc2ccccc2)CC1		-17.5%
CCN(CC)CCN(C)C(c1ccnc2ccccc12)c1nnnn1-c1ccc2c(c1)OCCO2 (configuration not stated)		-2.65%
NC(=O)NC(CC(=O)NNC(=O)c1ccccn1)c1ccc(Cl)cc1 (configuration not stated)		-25.6%
Cn1c(=O)c2cc(NC(=O)NCCc3cccs3)ccc2n1Cc1cccc(C(F)(F)F)c1		-29%

Structure (SMILES)	Potency	activity, negative = toxicity
O=C(NCCc1ccc(Cl)cc1)c1cccc(N2CCCC2=O)c1		-1.86%
Cc1c(C(=O)NCC(c2ccco2)N2CCCC2)oc2ccc(Cl)cc12 (configuration not stated)	23.1 µM (active)	
COc1ccc(NC(=O)CCCNC(=O)Cn2cnc3sc4c(c3c2=O)CCCC4)cc1OC		11.8%
Nc1nonc1-n1nnc(C(=O)N/N=C\c2ccncc2)c1CN1CCCCC1		-3.01%
COC(=O)c1ccc(C2CC(=O)Nc3cc(OC)c(OC)cc32)cc1 (configuration not stated)		-7.3%
OC[C@@H]1CN(Cc2cccs2)C[C@H](n2cnc3c(NC4CCCC4)ncnc32)O1		-0.119%
CC(C)CC1C(=O)N(Cc2cn(CC3CCCCC3)nn2)CCS(=O)(=O)N1Cc1ccc(-c2ccc(Cl)cc2)cc1 (configuration not stated)		-2.65%
Cc1[nH]c2ccccc2c1C(=O)CN1CCCC(C)C1 (configuration not stated)		-0.222%
CCOC(=O)C1CCCN(C(=O)c2ccc(N(C)C)cc2)CC1 (configuration not stated)		18.3%
Cc1cc(C)c2cc(C#N)c(N3CCNCC3)nc2c1		1.86%
COc1cc2ccccc2cc1C(=O)N1CCOCC1		2.75%
COc1ccc(-c2[nH][nH]c(=O)c2NC(=O)c2ccc([N+](=O)[O-])cc2)cc1		13.7%
C=CCn1c2c(c3ccccc31)CCC2		9.84%
CSc1ncnc2c1ncn2CCCNCc1cccs1		-0.667%
CCC(=O)NCc1cc(-c2nn(C)c(=O)c3ccccc23)ccc1OC		-4.19%
CCCNC(=O)C1(C)CCCN(C(=O)c2oc3ccccc3c2C)C1 (configuration not stated)		2.01%
CCCNC(=O)C1(C)CCN(C(=O)c2cc(F)ccc2C)C1 (configuration not stated)		28.1%
COc1cccc(-c2ccc3c(c2)N(Cc2ccccc2OC)C(=O)C(C)S3)c1 (configuration not stated)		-4.09%
COc1ccc([C@H]2N[C@]3(CCCN(CC4CCCCC4)C3=O)[C@H]3C(=O)N(C)C(=O)[C@@H]23)cc1		12%
Cc1sc2ccccc2c1CNC[C@H]1O[C@@H](n2ccc(=O)[nH]c2=O)[C@H](O)[C@@H]1O		14.3%
Cc1ccc(C(=O)N/C(=C/c2ccc(-c3cccc([N+](=O)[O-])c3)o2)C(=O)NCCCN(C)C)cc1	14.6 µM (active)	
O=S(=O)(Nc1ccc(O)c2ccccc12)c1ccc(OC(F)(F)F)cc1	20.6 µM (active)	
CC1=NNC(=O)C1CCC(=O)N/N=C(\C)c1ccc(Cl)cc1 (configuration not stated)		0.912%

Structure (SMILES)	Potency	activity, negative = toxicity
COC(=O)c1ccc2nc(-c3cccc(Br)c3)c(Cc3ccc(OC)cc3C)n2c1		-8.37%
O=C(N[C@H]1CC[C@H](CC(=O)N2CCCCC2)O[C@@H]1CO)c1cccc(F)c1		26%
COc1cccc(-c2cc(NC(C)=O)c3ncc(-c4cccc(C(C)=O)c4)n3c2)c1		-20.1%
C=CCN(CC=C)S(=O)(=O)c1ccc(C(=O)Nc2nc3c(s2)CCc2ccccc2-3)cc1	14.6 µM (active)	
COc1ccc2c(CC(=O)N3CCc4cc(OC)c(OC)cc4C3)coc2c1		-17.6%
CCCNC(=O)C1(C)CCN(Cc2csc(-c3ccc(Cl)cc3)n2)C1 (configuration not stated)		-27.7%
COc1cccc(OC)c1C(=O)N1CCN(Cc2ccccc2F)CC1		1.13%
Cn1c(=O)n(Cc2ccco2)c(=N)c2c3c(sc21)CCCC3		-10%
COC(=O)C[C@H]1C[C@@H]2c3cc(NC(=O)Nc4ccccc4)ccc3O[C@@H]2[C@@H](CO)O1		4.69%
CSc1nc2ccc(NC(=O)c3c(F)cccc3F)cc2s1		-17.3%
O=C(NNC(=O)c1ccc(Cl)nc1)c1ccc(Br)cc1		15.7%
COC(=O)Cn1cc(/C=C/[N+](=O)[O-])c2ccccc21	23.1 µM (active)	
COc1ccccc1OCCOc1ccc(/C=N/n2cnnc2)cc1	20.6 µM (active)	
CCOC(=O)[C@]12CCCC=C1N(Cc1ccc3c(c1)OCO3)C(=O)[C@H](CC(=O)N1CCN(C(=O)c3ccco3)CC1)C2		7.52%
O=C(NCCOc1ccccc1Cl)C(=O)Nc1ccccc1		-23.8%
CN(C)CCCOc1ccc(-c2ccc3nccn3c2)cn1		2.09%
O=C(Cn1c(NCCO)nc2ccccc21)c1ccc(Cl)cc1Cl	20.6 µM (active)	
CC(C)C1CC2=C(C(=O)OC(C)(C)O2)C(c2ccc(F)cc2)O1 (configuration not stated)		6.13%
Cc1oc2c(c1C(=O)N1CCOCC1)C(=O)c1ccccc1C2=O	9.2 µM (active)	
Cc1csc(SCC(=O)Nc2ccc(C)c(S(=O)(=O)N(C)C)c2)n1		-1.02%
COc1ccc(C=C2CCC3C(CCCC34OCCO4)C2=O)cc1 (configuration not stated)		-0.459%
COc1cc(CN2CCC(n3nccc3NC(=O)CCCc3ccccc3)CC2)ccc1O		-11.8%
C[C@@H]1CN([C@@H](C)CO)C(=O)c2cc(Br)cnc2O[C@@H]1CN(C)C(=O)C1CCCCC1		19.4%
